Screening data from PubChem.
A selection: hits, their analogues and other compounds. The true share with any hit is near 3.1%.
MITF TRPM1 HTS: activators of MITF-driven TRPM1 promoter activity in SK-MEL-5 cells | SK-MEL-5 TRPM1-promoter luciferase, 24 h; % of positive control, neutral wells = 0 | activation, % at 12.5 µM | hit rate 0.75% among 300,000 | AID 588334;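 active means mean activation of at least 80% with every replicate also reaching 80%; inconclusive means mean reaches 80% but some replicate falls short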
Rtt109 Vps75: C. albicans Rtt109 histone acetyltransferase inhibition; Q5AAJ8; purified Rtt109/Vps75, ThioGlo CoA-SH fluorescence, 4 h; inhibition, % at 34.9 µM; hit rate 0.16% among 330,000;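 active means inhibition of at least 50% in every replicate; inconclusive means best replicate reaches 50% inhibition but some replicates fall short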
Target sequence (Q5AAJ8 whole entry, looked up): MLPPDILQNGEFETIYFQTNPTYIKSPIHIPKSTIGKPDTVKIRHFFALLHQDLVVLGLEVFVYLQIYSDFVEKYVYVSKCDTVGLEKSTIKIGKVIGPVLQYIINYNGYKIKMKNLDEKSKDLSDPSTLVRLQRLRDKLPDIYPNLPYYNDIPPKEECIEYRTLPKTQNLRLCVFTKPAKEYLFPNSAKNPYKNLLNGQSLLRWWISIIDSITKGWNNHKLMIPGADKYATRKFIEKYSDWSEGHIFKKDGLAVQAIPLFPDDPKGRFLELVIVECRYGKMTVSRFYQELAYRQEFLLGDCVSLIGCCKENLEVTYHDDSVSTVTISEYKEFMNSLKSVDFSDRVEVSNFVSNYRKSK
esBAF inh: inhibitors of esBAF chromatin remodeling in mouse ES cells. Bmi1-luciferase knock-in reporter, 24 h; 100% = twice the neutral-well signal. reporter increase, % at 12.5 µM. hit rate 2% among 350,000. AID 602393; in the data active means activation above about 40%; inconclusive means no clear call, values can overlap the other calls;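 further: a rise in the Bmi1 reporter signal indicates esBAF inhibition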
Wnt act: activates Wnt/beta-catenin signaling in a reporter cell assay; activator, plate reader; activation, % at 9.35 µM; hit rate 1.2% among 300,000; in the data active means activation above about 30%, passing the limit was not always enough; inconclusive means no clear call, values can overlap the other calls
C2C12 statin: protects C2C12 myotubes from simvastatin toxicity | ATP luminescence, 48 h; scaled: DMSO 0, geranylgeraniol control 100 | rescue of ATP level, % at 7.49 µM | hit rate 0.78% among 330,000;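 active means mean ATP rescue above about 67%, or every replicate alone reaching that limit, limit read from the data, passing the limit was not always enough; inconclusive means no clear call, values can overlap the other calls; inactive means mean under the limit and some replicate under it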;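 further: myotubes were challenged with 10 µM simvastatin during compound exposure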
Each line names hits and unclear results; the compound was inactive in the other large screens; ! = not active in a repeat.

Cc1cc2oc(=O)cc(COC(=O)c3n[nH]c4ccccc34)c2cc1C	MITF TRPM1 HTS 92 (no result: Wnt act)
CCOCCc1nnc(NC(=O)C(CC)c2ccccc2)s1 (stereo not given)	C2C12 statin 116
Nc1ccc2nc(NC(=O)C3CCCCC3)sc2c1	esBAF inh 51.6, Wnt act 48.4
Cc1cccc2cc(/C=N/NC(=O)c3ccncc3)c(Cl)nc12	none (no result: MITF TRPM1 HTS, esBAF inh, C2C12 statin)
O=C(/C=C/c1ccc(Cl)cc1Cl)Nc1ccncc1	none (no result: esBAF inh, C2C12 statin)
COc1ccccc1Oc1ccc2c(c1)C(=O)N(c1ccc(O)cc1)C2=O	C2C12 statin 127.5 (no result: Wnt act)
O=C(N=Nc1c(O)n(Cc2ccccc2)c2ccccc12)c1ccc(O)cc1	MITF TRPM1 HTS 150 (no result: esBAF inh, Wnt act, C2C12 statin)
CO[C@H]1CN(C)C(=O)c2ccc(NC(=O)c3ccc4c(c3)OCO4)cc2OC[C@H](C)NC[C@@H]1C	none (no result: MITF TRPM1 HTS, Rtt109 Vps75, Wnt act)
COc1cccc(NC(=O)c2ccc3c(c2)N(C)CCS3)c1	esBAF inh 50.5, Wnt act 50.5
CCC1CCc2c(sc(NC(=O)c3cccnc3)c2C(N)=O)C1 (stereo not given)	esBAF inh 38.3 (no result: C2C12 statin)
CCOc1cccc(N2C(=O)CC(NCc3ccc(S(N)(=O)=O)cc3)C2=O)c1 (stereo not given)	C2C12 statin 78
CO[C@@H]1CN(C)C(=O)c2ccc(NC(C)=O)cc2OC[C@H](C)N(C(=O)CN(C)C)C[C@H]1C	none (no result: MITF TRPM1 HTS, Rtt109 Vps75, Wnt act)
CCN1C(=O)C(C)S/C1=N\S(=O)(=O)c1ccc(Cl)s1 (stereo not given)	C2C12 statin 136 (no result: Wnt act)
CCCN1C(=O)c2ccc(C(=O)Nc3cc(C)ccc3O)cc2C1=O	none (no result: MITF TRPM1 HTS)
O=C(c1ccc(Cl)cc1)N1CCCC(c2ccccc2)=N1	C2C12 statin 79.8 (no result: Wnt act)
CCc1sc(C(=O)Nc2ncccc2O)cc1C	Wnt act inconclusive
C=CCOC(=O)C1=C(C)N=C2SCCC(=O)N2C1c1cccs1 (stereo not given)	C2C12 statin 110
CCOc1ccc(-c2nnc(SCC(=O)N3CCN(c4ccccc4)CC3)o2)cc1	none
C[C@@H]1CN([C@H](C)CO)C(=O)Cc2cc(NC(=O)Cc3cn(C)c4ccccc34)ccc2O[C@H]1CN(C)Cc1ccc(Cl)c(Cl)c1	C2C12 statin 94.9 (no result: MITF TRPM1 HTS, Rtt109 Vps75, Wnt act)
CNC[C@@H]1OCCCC[C@H](C)Oc2ccc(N(C)C)cc2C(=O)N([C@@H](C)CO)C[C@H]1C	none (no result: MITF TRPM1 HTS, Rtt109 Vps75, Wnt act)
O=C(CSc1cn(CCNC(=O)c2ccccc2)c2ccccc12)NCC1CCCO1 (stereo not given)	none (no result: esBAF inh, C2C12 statin)
C[C@H]1CN([C@@H](C)CO)C(=O)Cc2cc(NS(=O)(=O)c3ccc(Cl)cc3)ccc2O[C@@H]1CN(C)CC1CCCCC1	C2C12 statin 112 (no result: MITF TRPM1 HTS, Rtt109 Vps75, Wnt act)
Cc1cc(C)cc(NC(=O)CCn2cnc3cc(C)c(C)cc32)c1	Wnt act 38 (no result: esBAF inh, C2C12 statin)
COc1ccccc1-c1nnc(NC(=O)CSc2nncn2C)s1	Wnt act 54 (no result: esBAF inh, C2C12 statin)
COc1ccc(-c2cc(C(F)(F)F)nc(SCC(N)=O)n2)cc1	esBAF inh 51 (no result: Wnt act)
C[C@H]1CN([C@@H](C)CO)C(=O)Cc2cc(NS(=O)(=O)c3ccc(Cl)cc3)ccc2O[C@H]1CN(C)CC1CCCCC1	none (no result: MITF TRPM1 HTS, Rtt109 Vps75, Wnt act)
COc1ccccc1NC(=O)c1ccc(COc2ccccc2Br)o1	none
COc1ccc(S(=O)(=O)N(C)C[C@H]2OCCCC[C@@H](C)Oc3ccc(NS(=O)(=O)c4cn(C)cn4)cc3C(=O)N([C@H](C)CO)C[C@@H]2C)cc1	none (no result: MITF TRPM1 HTS, Rtt109 Vps75, Wnt act, C2C12 statin)
Cc1cccc2cc(/C=N/Nc3ccc(C(=O)O)cc3)c(Cl)nc12	MITF TRPM1 HTS 153, Wnt act 38 (no result: esBAF inh, C2C12 statin)
Cc1ccc(C(=O)NCCn2cc(SCC(=O)Nc3cc(C)on3)c3ccccc32)cc1	esBAF inh 58 (no result: MITF TRPM1 HTS)
COc1cccc(NC(=O)N2CCc3ccccc3C2)c1	esBAF inh 50.1
Cc1cc(/C=C2/NC(=S)NC2=O)c(C)n1-c1cccnc1	esBAF inh inconclusive (no result: Wnt act)
CCCCCCOc1ccc(N2C(=O)CC(NCc3ccc(S(N)(=O)=O)cc3)C2=O)cc1 (stereo not given)	none (no result: esBAF inh, C2C12 statin)
CCCNC(=O)N(C)C[C@@H]1Oc2cc(-c3ccc(C)cc3)ccc2S(=O)(=O)N([C@H](C)CO)C[C@H]1C	none (no result: MITF TRPM1 HTS, Rtt109 Vps75, Wnt act)
Cc1ccc(S(=O)(=O)N(C)C[C@@H]2OCCCC[C@@H](C)Oc3ccc(NS(C)(=O)=O)cc3C(=O)N([C@@H](C)CO)C[C@H]2C)cc1	none (no result: MITF TRPM1 HTS, Rtt109 Vps75, Wnt act, C2C12 statin)
O=C(O)CSc1nc(-c2ccccc2)nc2c1oc1ccccc12	C2C12 statin 120.3
CC=Cc1ccc2n(c1=O)C[C@H]1[C@H](CO)[C@@H](C(=O)NCC3CC3)[C@@H]2N1Cc1ccccc1OC (mixture of isomers)	none (no result: MITF TRPM1 HTS, Rtt109 Vps75, Wnt act)
CN1CCSc2ccc(C(=O)NCc3cccc(F)c3)cc21	none (no result: MITF TRPM1 HTS)
OC(c1ccccc1)c1nc(-c2ccccc2)cs1 (stereo not given)	esBAF inh 52.4 (no result: MITF TRPM1 HTS, Rtt109 Vps75)
Cc1ccc(C)c(NC(=O)N2CCc3ccccc3C2)c1	none
